The whole screen tested about 310,000 compounds, of which about 2,200 (0.71%) showed an effect of 50% or more. The effect is printed as a negative number. The full list was thinned out, with strong results kept by preference.

Sequence of human ether-à-go-go-related gene (hERG) potassium channel (Q12809 whole entry, looked up): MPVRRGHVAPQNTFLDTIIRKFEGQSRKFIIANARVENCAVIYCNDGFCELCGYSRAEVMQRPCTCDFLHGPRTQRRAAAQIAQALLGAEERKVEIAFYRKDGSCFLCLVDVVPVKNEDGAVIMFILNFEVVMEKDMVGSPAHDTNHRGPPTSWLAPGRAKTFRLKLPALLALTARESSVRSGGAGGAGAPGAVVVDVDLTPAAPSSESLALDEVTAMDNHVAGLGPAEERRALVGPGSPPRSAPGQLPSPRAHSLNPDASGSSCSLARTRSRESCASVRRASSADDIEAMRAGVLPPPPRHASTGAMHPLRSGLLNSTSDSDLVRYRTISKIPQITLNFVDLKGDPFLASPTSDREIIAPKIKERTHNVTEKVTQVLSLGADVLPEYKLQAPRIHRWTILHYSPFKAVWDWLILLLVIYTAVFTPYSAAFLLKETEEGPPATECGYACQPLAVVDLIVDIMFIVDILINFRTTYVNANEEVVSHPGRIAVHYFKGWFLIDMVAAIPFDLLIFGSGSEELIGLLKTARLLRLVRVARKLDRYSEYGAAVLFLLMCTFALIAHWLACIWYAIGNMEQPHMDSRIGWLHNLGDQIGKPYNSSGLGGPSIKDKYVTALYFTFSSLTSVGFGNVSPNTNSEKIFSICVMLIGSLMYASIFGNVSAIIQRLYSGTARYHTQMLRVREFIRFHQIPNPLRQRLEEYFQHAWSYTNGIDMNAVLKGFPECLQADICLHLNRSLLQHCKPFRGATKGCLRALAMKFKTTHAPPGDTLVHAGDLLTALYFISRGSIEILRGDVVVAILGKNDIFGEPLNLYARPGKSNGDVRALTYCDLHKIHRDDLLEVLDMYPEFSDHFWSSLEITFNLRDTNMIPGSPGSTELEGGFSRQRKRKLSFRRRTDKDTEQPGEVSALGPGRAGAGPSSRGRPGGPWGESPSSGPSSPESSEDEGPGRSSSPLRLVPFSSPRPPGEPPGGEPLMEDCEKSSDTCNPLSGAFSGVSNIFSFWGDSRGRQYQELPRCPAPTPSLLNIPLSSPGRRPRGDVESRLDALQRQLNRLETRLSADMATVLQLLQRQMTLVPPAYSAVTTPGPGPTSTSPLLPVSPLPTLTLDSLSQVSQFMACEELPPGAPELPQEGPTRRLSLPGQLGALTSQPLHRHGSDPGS

This assay has as its target human ether-à-go-go-related gene (hERG) potassium channel (human, UniProt Q12809). Description: primary screen, population patch clamp on CHO cells stably expressing hERG; higher = less effect of the substance.
On to `COCCN(CC1CCCN(C2Cc3ccccc3C2)C1)C(=O)c1ccc(C(C)=O)cc1` (centres unmarked), for which the “hERG current change (%, negative = inhibition) at 1uM” value is recorded as -51.9%. Under `N#C/C(=C/c1ccc(N2CCCCCC2)o1)c1ccc(F)cc1` stands 16.2%; under `CCOC(=O)C1(CCOc2ccccc2)CCN(Cc2ccc(COC)o2)CC1`, -41.9%. Turning to `CC(C)CC(=O)Nc1ccc(C(=O)NNC(=O)C(c2ccccc2)c2ccccc2)cc1`, the “hERG current change (%, negative = inhibition) at 1uM” value was found to be 12.2%. The value for `CCOc1ccc(Br)cc1S(=O)(=O)NC1CC(C)(C)NC(C)(C)C1` was 17%. Take `COc1cccc(OC)c1CN1CCCC(C(=O)c2ccccc2SC)C1` (centres unmarked): the “hERG current change (%, negative = inhibition) at 1uM” value is -37.8%. On to `Cc1ccc2nc(C)cc(N/N=C/c3ccc(F)cc3)c2c1`, for which the “hERG current change (%, negative = inhibition) at 1uM” value is on record as 0.285%. As for `Cc1ccc2cc(CN(CCN(C)C)C(=O)Nc3ccc(Cl)cc3)c(=O)[nH]c2c1`, the “hERG current change (%, negative = inhibition) at 1uM” value came to -20.7%.

Regarding `CCC(c1nnnn1CCc1ccccc1)N1CCN(c2ccc(OC)cc2)CC1` (centres unmarked), the “hERG current change (%, negative = inhibition) at 1uM” value is 14.5%.

Turning to `Cc1cc(CN2CCCC(CNC(=O)c3ccc(F)cc3)C2)cc(C)c1O` (centres unmarked), the “hERG current change (%, negative = inhibition) at 1uM” value came out at -14.5%. Under `Cc1cc(-c2ccccc2)cc(C)[n+]1Cc1ccccc1.[O-][Cl+3]([O-])([O-])[O-]` stands 6.49%; under `O=C1N(Cc2cccc(Cl)c2)C[C@@H]2C[C@@H](c3cccc4ncccc34)N3CCC[C@@]123`, -2.07%; under `COc1ccccc1CN1CCC(n2nccc2NC(=O)c2ccccc2Cl)CC1`, -47.2%. In the case of `CCOc1ccc(-n2c(SCc3ccc(C#N)cc3)nnc2-c2cccnc2)cc1`, the “hERG current change (%, negative = inhibition) at 1uM” value is listed as -65.1%. The value for `CC[C@H]1CC2CN3CCc4c([nH]c5ccccc45)C(C(=O)OC)(C2)C13.Cl` (some centres unmarked) was 7.18%; that for `Cc1nc2ccccn2c1CN(C)C(=O)C1CCC(=O)N(CCc2cccc(F)c2)C1` (centres unmarked) was -10.4%; that for `c1ccc2c(c1)nc(NCc1ccc3c(c1)OCO3)n2CCN1CCOCC1` was -40.7%.

On to `COCCNC(=O)c1ccccc1NC(=O)c1ccc(OC)c(OC)c1`, for which the “hERG current change (%, negative = inhibition) at 1uM” value stood at 4.05%. Consider `Cc1ccc(C(=O)NC2CC3CCCC(C2)N3Cc2ccccc2)cc1` (centres unmarked), for which the “hERG current change (%, negative = inhibition) at 1uM” value is -6.55%. In the case of `CCN(CC(=O)NCCc1ccc(F)cc1)Cc1nc2ccccc2c(=O)[nH]1`, the “hERG current change (%, negative = inhibition) at 1uM” value is recorded as 1.66%. The value for `CC(C)c1cccc(C(C)C)c1NC(=O)CN1C(=O)NC2(CCCCCCC2)C1=O` was 8.87%. With `CCOc1ccc(CN2CCN(Cc3cc4c(cc3Cl)OCO4)CC2CCO)cc1` (centres unmarked), the “hERG current change (%, negative = inhibition) at 1uM” value is -62.9%. Turning to `C/C(=N\NC(=O)C1(C)CC1(Br)Br)c1cccc(NC(=O)c2ccc(C)o2)c1` (centres unmarked), the “hERG current change (%, negative = inhibition) at 1uM” value came to 11.8%. Consider `CC(C)NC(=S)N=Nc1c(O)[nH]c2ccc([N+](=O)[O-])cc12`, for which the “hERG current change (%, negative = inhibition) at 1uM” value is on record as 18.4%.

On to `O=C1CSC2(CCCCC2)N1CCO`, for which the “hERG current change (%, negative = inhibition) at 1uM” value turned out to be 12.4%. In the case of `Cl.N=c1n(CCN2CCOCC2)c2ccccc2n1CC(O)COc1ccccc1` (centres unmarked), the “hERG current change (%, negative = inhibition) at 1uM” value is on record as -3.77%. With `CCOC(=O)c1c(NC(=O)Nc2ccc(C)cc2)sc2c1CCN(C)C2`, the “hERG current change (%, negative = inhibition) at 1uM” value is 9.62%. Under `Cl.OC(COCc1cccs1)CN1CCCCCC1` (centres unmarked) stands -5.74%; under `Cc1ccc(C(=O)C2CCN(CC(=O)N3CCN(c4ccc(F)cc4)CC3)CC2)cc1`, -66.5%.

On to `O=C(Cn1c(C(=O)N2CCN(C3CCCCC3)CC2)cc2sccc21)c1ccccc1`, for which the “hERG current change (%, negative = inhibition) at 1uM” value was -47.5%.

On to `Cc1cc(Br)ccc1OCCN1CCCC1.O=C(O)C(=O)O`, for which the “hERG current change (%, negative = inhibition) at 1uM” value came out at -7.85%. Under `Cc1cccc(OCC(=O)N2CCC3(CC2)CC(=O)c2ccccc2O3)c1` stands -6.58%; under `CC1(C)CC(=O)c2cc(OCC(=O)NCCCN3CCN(c4ccc(F)cc4)CC3)ccc2O1`, -60.3%; under `CNC(=O)c1[nH]cnc1C(=O)N[C@@H](CC(C)C)C(=O)OCc1ccccc1`, -51.8%. For `O=C(N/N=C/c1ccc(OC2CSC2)cc1)c1ccccc1`, the “hERG current change (%, negative = inhibition) at 1uM” value is listed as -0.636%. As for `CCC(C)(C)n1nnnc1C(c1cc2ccc(OC)cc2[nH]c1=O)N1CCc2ccccc21` (centres unmarked), the “hERG current change (%, negative = inhibition) at 1uM” value is given as 6.76%.

On to `COc1cc2[nH]c(=O)n(CCC(=O)NCCCN3CCN(c4ccccc4F)CC3)c(=O)c2cc1OC`, for which the “hERG current change (%, negative = inhibition) at 1uM” value is 0.776%. For the compound `CC(C)(C)C1CCC(OC(=O)CN2CCCCC2)CC1` (centres unmarked), the “hERG current change (%, negative = inhibition) at 1uM” value is 2.3%.

For the compound `COC(=O)/C=C\C(=O)Nc1cccc([N+](=O)[O-])c1`, the “hERG current change (%, negative = inhibition) at 1uM” value is recorded as 8.24%. In the case of `Cc1cc(NC(=O)CCC(=O)NNC(=O)c2ccc(C(C)(C)C)cc2)no1`, the “hERG current change (%, negative = inhibition) at 1uM” value is reported as 6.49%. Turning to `CSc1ccccc1OCc1cc(C(=O)NC2CCc3ccccc32)no1` (centres unmarked), the “hERG current change (%, negative = inhibition) at 1uM” value came out at 17.2%.

(Values after article PMC4336329 (PLoS ONE, 2015).)
